# Results as given in ChEMBL document CHEMBL3988442, “University of Dundee, Small-Polar-MMV Screening Library” (2021).
# Out of some 48,000 compounds screened, about 13,000 (27%) showed an effect of 50% or more. This is one part of the list.
# Test system: Wolbachia pipientis
# Assay: Anti-Wolbachia Cell-Based Screen
# Format: functional
# Design: scale not given: in the data most compounds retested in dose-response had high values
# Details: 5 µM
row,SMILES,Percent Effect [%]
1,O=C(O)C(F)(F)F.O=C1NC2(CCN(C(=O)N3CCOCC3)CC2)CC1c1cccnc1 (stereo not given),179.1
2,CC(c1ncc(C(C)(C)C)o1)N1CCN(Cc2ccco2)CC1 (stereo not given),19.54
3,CC(=O)N1CC2(CCN(C(=O)C3CC3)CC2)c2cc(C)ccc21,-2.981
4,CC(NC(=O)c1cccc[n+]1[O-])C1CC1 (stereo not given),-12.99
5,CNS(=O)(=O)c1cccc(CNC(=O)NCC2CCOC2)c1 (stereo not given),-2.881
6,Cn1ccnc1CN1CCN(c2ncnc3ccsc23)CC1,8.989
7,CC(NC(=O)Cn1cccnc1=O)c1ccc(OC(F)(F)F)cc1 (stereo not given),5.256
8,COCC(=O)N1CCCCC1c1nc(CN(C)C(C)=O)cc(N(C)C)n1 (stereo not given),103.1
9,COc1cccc2c(=O)n(CCN3CCNCC3)cnc12,4.244
10,CCc1nc(C2CCCN(C(=O)NC(C)C)C2)no1 (stereo not given),123.4
11,CC(C)(C)CN(CCO)C(=O)Nc1cccc(N2CCNC2=O)c1,0.4334
12,COc1ccc(CN(C)c2nc3c(cnn3C)c(=O)[nH]2)c(OC)c1,-2.005
13,COc1cc2nc3n(c(=O)c2cc1OC)CCN(C(C)=O)CC3,-0.7868
14,CS(=O)(=O)NCCC1CCCN(Cc2ccccc2F)C1 (stereo not given),-31.18
15,O=C(COCc1ccccc1)N1CCC(OCc2cccnc2)CC1,-1.111
16,CCc1ccc(NC(=O)C2OC(c3cccs3)=NN2C(C)=O)cc1 (stereo not given),3.495
17,CCOC[C@H]1CC[C@H]2[C@H](CCN2C(=O)c2cnccn2)O1,103.2
18,O=C(CN1CCCNC1=O)N(Cc1ccccc1)CC(F)F,-9.06
19,Cc1nn(C)cc1S(=O)(=O)N[C@@H]1CCC[C@@H](n2ccnc2)[C@@H]1O,85.24
20,COc1cccc(-c2noc(-c3ccc(NCC(C)C)nc3)n2)c1OC,-21.63
21,Cc1ccc(F)c(NCC(C)(C)S(C)(=O)=O)c1,-3.079
22,CCCc1cc(C(=O)N(C)Cc2cnn(-c3cccc(OC)c3)c2)[nH]n1,1.853

row,SMILES,Percent Effect [%]
1,CSCCC(=O)N1CC[C@@H](N2CCN(c3ccccc3F)CC2)[C@H](O)C1,-0.8189
2,COc1ccccc1CNC(=O)C(C)N1CC(n2nc(C)cc2C)C1 (stereo not given),-6.868
3,CNC(=O)CN1CCC(NC(=O)Cc2ccccc2OC(C)C)CC1,-20.84
4,O=C(c1cc(=O)[nH]c(=O)[nH]1)N1CCCCC1c1ccc(F)cc1 (stereo not given),-19.12
5,COCCNc1nc2c(c(NCc3ccncc3)n1)CCNCC2,24.23
6,CCc1nc(NS(=O)(=O)c2cc(C)c(F)cc2Cl)no1,-1.735
7,Cc1ccc(S(=O)(=O)Nc2ccc(N3CCOCC3)cn2)cc1,3.4
8,CC(NCc1ccccc1Cl)c1ccc2[nH]c(=O)[nH]c2c1 (stereo not given),97.6
9,CNC(=O)CC1CCN(C(=O)NCc2coc3ccccc23)CC1,-8.978
10,COc1ccc(CN2CC[C@H]3[C@H]2CC(=O)N3Cc2cccc(C)n2)cc1.O=C(O)C(F)(F)F.O=C(O)C(F)(F)F,96.36
11,COc1cccn(CC(=O)N(C)CCSC)c1=O,-16.92
12,O=C(O)c1ccnc(-c2ccnc(N3CCC4(CCO4)CC3)n2)c1,-4.14
13,COc1cccc(CC(=O)N2CCCN(c3ccnc(C)c3)CC2)c1,-23.77
14,Cc1cc2n(n1)CC(CNC1CCN(CCc3ccccc3)CC1)CN2 (stereo not given),3.275
15,Cc1cc(C(=O)N2CCCC(c3nncn3C)C2)no1 (stereo not given),92.93
16,Cc1nc(C)n(CC2CCCN2Cc2ncc(C(C)(C)C)o2)n1 (stereo not given),109.1
17,CC(C)c1nccc(CN(C)Cc2cccc(-n3cccn3)c2)n1,104.6
18,Cn1ncc2c1C(COCC1CC1)CN(CC1CC1)C2 (stereo not given),3.494
19,Cc1ccc(N2CCCN(C(=O)C3(C#N)CCCCC3)CC2)nn1,12.99
20,O=C(N1CCC(O)(C(F)(F)F)C1)C1(c2ccc(Cl)cc2)CC1 (stereo not given),16.08
21,CC(C)Cn1cncc1CNC(=O)c1cccc(Cn2cccn2)c1,0.1096
22,CCOC(=O)NC(=O)CSC(C)c1ccccc1F (stereo not given),4.048

row,SMILES,Percent Effect [%]
1,Cn1ccnc1CNC1CCCN(Cc2noc(C3CC3)n2)C1 (stereo not given),-20.64
2,Cc1noc([C@@H]2C[C@H]3OCC[C@H]3N(CC3CCCC3)C2)n1.O=C(O)C(F)(F)F,-10.41
3,CC(C)Nc1nc2c(c(NC3CC3)n1)CCN(C1CCOCC1)CC2,-24.37
4,NC(=O)C1CN(C(=O)c2ccc(F)cc2)CCN1CCc1ccccc1 (stereo not given),127.4
5,F[C@@H]1CN(Cc2ccccc2)C[C@@H]1OCc1nc2cnccc2[nH]1,-3.935
6,CCn1ncc2c1C(COC)CN(Cc1ccco1)C2 (stereo not given),102.5
7,CCOc1cc(F)ccc1NC(=O)N(C(C)CS(C)(=O)=O)C1CC1 (stereo not given),-6.232
8,COc1ccc(-c2c(C)nn3c(=N)c(C#N)n[nH]c23)cc1OC,107.4
9,Oc1cccc(CNCC2CCCO2)c1 (stereo not given),10.1
10,CCC(O)CN1CCN(C(=O)C2(c3ccc(C)c(OC)c3)CC2)CC1 (stereo not given),-7.505
11,CNC(=O)[C@@H]1C[C@@H](N)CN1C1CCN(c2ccccc2F)CC1,-6.416
12,COCCn1ccc2c(C(=O)Nc3nc4c(s3)CCC4)cccc21,149.9
13,COc1cc(CN2C[C@@H]3CNC(=O)[C@H](C)[C@@H]3C2)cc(OC)c1,103.5
14,Cc1ccc2c(c1)C(NCc1nccn1Cc1ccccc1)CCCO2 (stereo not given),-18.78
15,O=C1CO[C@@H]2CN(S(=O)(=O)c3ccccc3F)C[C@H]2N1,96.68
16,CCSc1ncc(CN2CCN(c3ncc(C)c(N)n3)CC2)cn1,-0.8762
17,CN1Cc2ccccc2CC2(CCN(c3ncc(F)cn3)CC2)C1=O,-14.24
18,Cc1cc(N2CCC(O)CC2)nc(C)n1,10.82
19,CCN(CC)c1ccc2ccc(C(=O)O)cn12,-4.44
20,O=C(Cc1cccc(O)c1)N1CCCC(O)(CN2CCCC2)CC1 (stereo not given),146.3
21,Cc1nc2ccccn2c1CN1C[C@@H](CN(C)CCO)[C@@H](CO)C1,-4.106
